Unmarked numbers belong to inactive results. Inconclusive results are not listed. Where a call stands in place of a potency, no number is given. Calls of active or inactive are those of the source. Unless noted, the call rests on the fitted dose curve; in most records, active means well fitted curve in the direction sought with a large enough effect in the repeat runs; inconclusive means weak or mixed curves; inactive means no such curve, though single readings can be large; an effect the other way counts as inactive or inconclusive.
Experiments:
[1] = qHTS assay to identify small molecule antagonists of the estrogen related receptor (ERR) signaling pathway from Tox21 library - cell viability counter screen (AID 1224834); further: nearly all actives have a fitted effect of over 30% in size; further: potency means the concentration at half of the fitted maximal effect
Outline: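 In this quantitative HTS format, ERR cells receive compounds in DMSO and are incubated for 17.5 h at 37 C. Live-cell protease activity is then detected with CellTiter-Fluor.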

[2] = qHTS assay to identify small molecule agonists of the constitutive androstane receptor (CAR) signaling pathway - cell viability counter screen (AID 1224836); further: nearly all actives have a fitted effect of over 45% in size
Outline: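 Using CellTiter-Fluor, viability of HepG2 cells harbouring hCAR and CYP2B6-2.2kb was measured following 23 h incubation with a 15-concentration compound series plus PK11195 (0.75 uM final).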

[3] = qHTS assay to identify small molecule antagonists of the constitutive androstane receptor (CAR) signaling pathway - cell viability counter screen (AID 1224837); further: nearly all actives have a fitted effect of over 45% in size
Outline: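 In quantitative HTS format, compounds at 15 concentrations were applied to HepG2 cells double-transfected with hCAR and CYP2B6-2.2kb under 50 nM CITCO stimulation; live-cell protease activity was read after 23 hr via CellTiter-Fluor.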

[4] = qHTS assay to identify small molecule antagonists of the estrogen related receptor signaling pathway with the pleiotropic PPARgamma coactivator (PGC) from Tox21 10K library - cell viability counter screen (AID 1224840; active means well fitted cell-killing curve with a large enough effect in the repeat runs, not every such curve was filed as active; further: nearly all actives have a fitted effect of over 40% in size)
Outline: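 Viability counter screen, PGC/ERR cells: 17.5 h compound exposure at 37 C, CellTiter-Fluor fluorescence endpoint.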

[5] = qHTS assay to identify small molecule agonists of the estrogen related receptor signaling pathway with the pleiotropic PPARgamma coactivator (PGC) from Tox21 10K library (AID 1224842); further: nearly all actives have a fitted effect of over 15% in size; further: potency means the concentration at half of the fitted maximal effect
Outline: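 PGC/ERR reporter cell line, 2,000 cells per well, incubated 6 h at 37 C before 23 nL compound in DMSO was added. After 18 h at 37 C, One-Glo luminescence read following 30 min at room temperature.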

[6] = molecular target: Thyrotropin receptor (Homo sapiens) (UniProt P16473); experiment: qHTS assay to identify small molecule agonists of the thyroid stimulating hormone receptor (TSHR) signaling pathway (AID 1224843; calls by dose curve; further: nearly all actives have a fitted effect of over 45% in size)
Outline: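 Agonist-mode screen: TSHR HEK293 cells received test chemicals for half an hour at room temperature, then HTRF cAMP detection reagents for one hour prior to fluorescence measurement. Each chemical ran as a 15-concentration series, triplicated.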

[7] = qHTS assay to identify small molecule agonists of H2AX - cell viability counter screen (AID 1224847; calls by dose curve; further: nearly all actives have a fitted effect of over 30% in size; further: potency means the concentration at half of the fitted maximal effect)
Outline: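 Quantitative HTS viability measurement: CHO-K1 wild-type cells in serum (10% FBS) medium, short 3 hr drug exposure at 37C with 0.76% DMSO, CellTiter-Glo luminescent detection.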

[8] = qHTS assay to identify small molecule antagonists of the estrogen related receptor (ERR) signaling pathway from Tox21 library (AID 1224848); further: nearly all actives have a fitted effect of over 50% in size; further: potency means the concentration at half of the fitted maximal effect
Outline: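 Quantitative high-throughput format: ERR reporter cells (2,000/well) pre-incubated 6 h, treated 18 h at 37 C with compounds in DMSO alongside positive and negative controls, then read by ONE-Glo luminescence.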

[9] = qHTS assay to identify small molecule agonists of the estrogen related receptor (ERR) signaling pathway from Tox21 library (AID 1224849; calls by dose curve; further: nearly all actives have a fitted effect of over 15% in size); details: ERR reporter cell line, ONE-Glo luciferase, 18 h; at 92.4 µM (top of the series) unless noted
Outline: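 Reporter cells (ERR, NTP source) treated with Tox21 10K compounds 18 h, 37 C. Readout: ONE-Glo luminescence, 30 min RT.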

[10] = qHTS RealTime-Glo MT Cell Viability Assay in HepG2 cells - 24 hour (AID 1224867); further: nearly all actives have a fitted effect of over 50% in size
Outline: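 Viability was tracked continuously by NanoLuc luminescence from prosubstrate reduced by living HepG2 cells, at successive time points over 40 h of compound exposure. Cells with reagent were preincubated 5 h at 37 °C before compound addition.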

[11] = qHTS RealTime-Glo MT Cell Viability Assay in HEK293 cells - 32 hour (AID 1224868); further: nearly all actives have a fitted effect of over 50% in size; further: potency means the concentration at half of the fitted maximal effect
Outline: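 Viability tracked continuously by luminescence as live cells reduce a prosubstrate for NanoLuc; HEK293 cells preincubated 5 h, compound-treated at 37 C, and read at 0, 8, 16, 24, 32 and 40 h.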

[12] = A CellTox Green Cytotoxicity Assay to monitor cytotoxicity in HEK293 cells - 0 hour (AID 1224869); further: nearly all actives have a fitted effect of over 50% in size
Outline: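 Homogeneous no-lysis format: HEK293 cell suspension mixed with CellTox Green reagent, seeded, incubated 5 h at 37 C/5% CO2, then dosed by pintool with compound in DMSO.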

[13] = qHTS RealTime-Glo MT Cell Viability Assay in HepG2 cells - 40 hour (AID 1224870); further: nearly all actives have a fitted effect of over 50% in size
Outline: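 HepG2 cells (600/well) mixed with RealTime-Glo MT reagent, settled 5 h at 37 C/5% CO2 before compound addition. Nonlytic NanoLuc luminescence from viable-cell prosubstrate reduction read repeatedly during 40 h treatment at 37 C.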

[14] = molecular target: Luciferin 4-monooxygenase (Photinus pyralis) (UniProt P08659); experiment: qHTS assay to identify small molecule inhibitors of firefly luciferase (AID 1224835); further: nearly all actives have a fitted effect of over 25% in size; further: potency means the concentration at half of the fitted maximal effect
Outline: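 Biochemical qHTS: compounds run as interplate titrations against purified firefly enzyme, with D-luciferin and ATP each at its KM concentration. Light output recorded by CCD imaging.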

[15] = qHTS assay to identify small molecule agonists of the hypoxia (HIF-1) signaling pathway - cell viability counter screen (AID 1224844; calls by dose curve; further: nearly all actives have a fitted effect of over 50% in size; further: potency means the concentration at half of the fitted maximal effect)
Outline: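 Same wells as the HIF-1 reporter screen; ME-180 cells carrying HRE-bla, 17 hr treatment at 37C; CellTiter-Glo luminescence read after 30 min at room temperature.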

[16] = qHTS assay to identify small molecule agonists of H2AX (AID 1224845; active means well fitted activation curve with a large enough effect in the signal ratio in the repeat runs, not every such curve was filed as active; the % refers to the signal ratio)
Outline: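 Wild-type CHO-K1 cells, plated overnight, exposed 3hr at 37C to 15 concentrations (0.76% DMSO final). Lysed, then HTRF anti-pH2AX (S139) cryptate and anti-H2AX-d2 antibodies, 24 hr room temperature; 665/620 nm emission read.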

[17] = qHTS assay to identify small molecule agonists of the hypoxia (HIF-1) signaling pathway (AID 1224846; active means well fitted activation curve with a large enough effect in the signal ratio in the repeat runs, not every such curve was filed as active; the % refers to the signal ratio)
Outline: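 In ME-180 cells bearing an HRE-bla construct, 17 h treatment with DMSO-dissolved compounds at 37C was followed by CCF4-AM loading to quantify reporter induction.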

[18] = molecular target: Nuclear receptor subfamily 1 group I member 3 (Homo sapiens) (UniProt Q14994); experiment: qHTS assay to identify small molecule agonists of the constitutive androstane receptor (CAR) signaling pathway (AID 1224839); further: nearly all actives have a fitted effect of over 15% in size; further: potency means the concentration at half of the fitted maximal effect;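 on activation: HepG2 cells stably carrying human CAR and a CYP2B6 luciferase reporter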
Outline: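 Double-stable HepG2 cells (hCAR, CYP2B6-2.2kb) seeded 4 h before compound addition. Exposure 24 h with 0.75 uM PK11195 final. Luciferase detected by ONE-Glo.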

[19] = qHTS assay to identify small molecule antagonists of the estrogen related receptor signaling pathway with the pleiotropic PPARgamma coactivator (PGC) from Tox21 10K library (AID 1224841; call rule not given here; further: potency means the concentration at half of the fitted maximal effect)
Outline: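 In the PGC/ERR line, DMSO solutions of test chemicals are pin-delivered to 2,000 cells/well six hours after dispensing. Following eighteen hours' incubation, One-Glo reagent is added and luminescence recorded.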

[20] = molecular target: Nuclear receptor subfamily 1 group I member 3 (Homo sapiens) (UniProt Q14994); experiment: qHTS assay to identify small molecule antagonists of the constitutive androstane receptor (CAR) signaling pathway (AID 1224838); further: nearly all actives have a fitted effect of over 40% in size; further: potency means the concentration at half of the fitted maximal effect
Outline: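 CITCO-stimulated (50 nM final) HepG2 cells stably transfected with hCAR and CYP2B6-2.2kb luciferase were exposed to compounds at 15 concentrations for 24 h at 37 C/5% CO2. A luciferase reagent was added and luminescence recorded after 30 min.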

Nuclear receptor subfamily 1 group I member 3 (Homo sapiens), sequence (Q14994 whole entry, looked up): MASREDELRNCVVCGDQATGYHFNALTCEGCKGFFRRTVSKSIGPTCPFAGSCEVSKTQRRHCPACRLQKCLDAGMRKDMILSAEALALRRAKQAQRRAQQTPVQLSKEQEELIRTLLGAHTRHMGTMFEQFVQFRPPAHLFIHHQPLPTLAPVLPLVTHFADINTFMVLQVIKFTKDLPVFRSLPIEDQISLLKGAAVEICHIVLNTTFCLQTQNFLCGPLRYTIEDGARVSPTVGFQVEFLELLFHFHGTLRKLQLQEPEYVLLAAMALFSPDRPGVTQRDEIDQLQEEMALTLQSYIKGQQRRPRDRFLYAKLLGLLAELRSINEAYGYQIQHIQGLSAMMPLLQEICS
Luciferin 4-monooxygenase (Photinus pyralis), sequence (P08659 whole entry, looked up): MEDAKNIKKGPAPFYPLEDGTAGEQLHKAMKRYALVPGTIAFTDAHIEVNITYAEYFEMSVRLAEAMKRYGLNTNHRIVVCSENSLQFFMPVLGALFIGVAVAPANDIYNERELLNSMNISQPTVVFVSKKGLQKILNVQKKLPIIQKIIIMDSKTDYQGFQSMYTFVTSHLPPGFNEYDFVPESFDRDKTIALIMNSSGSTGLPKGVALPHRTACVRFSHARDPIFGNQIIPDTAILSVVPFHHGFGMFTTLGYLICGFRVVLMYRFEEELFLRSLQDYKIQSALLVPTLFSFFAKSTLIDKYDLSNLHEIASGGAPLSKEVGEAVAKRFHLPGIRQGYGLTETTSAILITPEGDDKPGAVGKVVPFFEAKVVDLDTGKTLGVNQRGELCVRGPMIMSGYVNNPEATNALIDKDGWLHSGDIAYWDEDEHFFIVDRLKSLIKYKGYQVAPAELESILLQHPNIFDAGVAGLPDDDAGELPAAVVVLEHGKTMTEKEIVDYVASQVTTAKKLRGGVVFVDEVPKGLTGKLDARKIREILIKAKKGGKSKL
Thyrotropin receptor (Homo sapiens), sequence (P16473 whole entry, looked up): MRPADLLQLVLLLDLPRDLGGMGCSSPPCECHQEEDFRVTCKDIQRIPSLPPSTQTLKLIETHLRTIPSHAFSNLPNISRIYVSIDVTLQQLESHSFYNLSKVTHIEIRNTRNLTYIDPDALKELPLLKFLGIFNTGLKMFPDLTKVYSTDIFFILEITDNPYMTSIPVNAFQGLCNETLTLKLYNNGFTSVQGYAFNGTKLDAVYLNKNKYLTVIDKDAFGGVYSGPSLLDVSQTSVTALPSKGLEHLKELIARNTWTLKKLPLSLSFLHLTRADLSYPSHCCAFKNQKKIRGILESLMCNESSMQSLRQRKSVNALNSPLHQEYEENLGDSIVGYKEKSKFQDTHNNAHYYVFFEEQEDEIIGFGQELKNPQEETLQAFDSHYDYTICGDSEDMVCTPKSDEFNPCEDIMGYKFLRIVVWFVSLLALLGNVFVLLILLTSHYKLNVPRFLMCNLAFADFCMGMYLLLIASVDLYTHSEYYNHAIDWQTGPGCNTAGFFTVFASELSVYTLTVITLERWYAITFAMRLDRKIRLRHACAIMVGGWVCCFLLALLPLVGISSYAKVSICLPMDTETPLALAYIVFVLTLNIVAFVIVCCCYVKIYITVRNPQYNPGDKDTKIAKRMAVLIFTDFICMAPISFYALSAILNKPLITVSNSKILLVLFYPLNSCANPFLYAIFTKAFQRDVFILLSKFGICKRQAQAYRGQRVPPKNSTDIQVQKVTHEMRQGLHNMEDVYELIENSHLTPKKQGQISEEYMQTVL

| SMILES | Potency [1] | Potency [2] | Potency [3] | Potency [4] | Potency [5] | Potency [6] | Potency [7] | Potency [8] | activity change, positive = activation [9] | Potency [10] | Potency [11] | Potency [12] | Potency [13] | Potency [14] | Potency [15] | Potency [16] | outcome [17] | Potency [18] | Potency [19] | Potency [20] |
| --- | --- | --- | --- | --- | --- | --- | --- | --- | --- | --- | --- | --- | --- | --- | --- | --- | --- | --- | --- | --- |
| CCCc1c(OCCCOc2ccc(OCC(=O)O)cc2)ccc(C(C)=O)c1O | inactive | inactive | inactive | inactive | inactive | inactive | 101 µM (active) | inactive | -8.13% | inactive | inactive | inactive | inactive |  |  |  |  |  |  |  |
| NC(=O)Cn1c(=O)cc(CCN2CCN(c3nccc4sccc34)CC2)c2ccc(F)cc21 | 48.6 µM (active) |  |  |  | inactive |  |  | 54.5 µM (active) | -34.9% |  | 43.6 µM (active) |  | inactive | 44.8 µM (active) | inactive | inactive | inactive |  |  |  |
| O=S1OCCO1 | inactive | inactive | inactive | inactive | inactive | inactive | inactive | inactive | 6.2% | inactive | inactive | inactive | inactive |  | inactive |  | inactive |  |  |  |
| c1ccc(COCc2ccccc2)cc1 | inactive | inactive | inactive |  | inactive | inactive | inactive | inactive | 0.496% | inactive | inactive | inactive | inactive |  | inactive | inactive | inactive | inactive |  |  |
| Cc1ccc(Nc2nccc(N(C)c3ccc4c(C)n(C)nc4c3)n2)cc1S(N)(=O)=O | 29.8 µM (active) | inactive | inactive |  | inactive |  | inactive | 11.9 µM (active) | -54.4% [at 42.5 µM] | inactive | 1.2 µM (active) | inactive | inactive |  | inactive | inactive | inactive | 4.73 µM (active) | 23.7 µM (active) |  |
| CN(C(=O)C(Cl)Cl)c1ccc(OC(=O)c2ccco2)cc1 | inactive | inactive | inactive | inactive |  | inactive | inactive |  |  | inactive | inactive | inactive | inactive |  | inactive |  |  | inactive |  | inactive |
| O=C1NCCN1 | inactive |  | inactive |  | inactive | inactive | inactive | inactive | 2.98% | inactive | inactive | inactive | inactive |  | inactive | inactive | inactive |  | inactive |  |
| O=C(O)C(Cc1cc(I)c(O)c(I)c1)c1ccccc1 (stereo unspecified) |  | inactive | inactive | inactive |  | inactive | inactive |  |  | inactive | inactive | inactive | inactive | inactive | inactive | inactive |  | inactive |  |  |
| CC(=O)[C@H]1CC[C@H]2[C@@H]3C=CC4=CC(=O)CC[C@@]4(C)[C@@H]3CC[C@]12C |  | inactive | inactive |  |  | inactive |  |  |  | inactive |  | inactive | inactive | inactive | inactive | inactive | inactive | inactive |  |  |
| CCCOC(=O)c1ccc(N)cc1 |  | inactive | inactive | inactive | inactive | inactive | inactive |  | -13.8% [at 42.5 µM] | inactive | inactive | inactive | inactive | inactive | inactive |  | inactive |  | inactive | inactive |
| CC1=NN(c2ccc(C(=O)O)cc2)C(=O)C1 |  | inactive | inactive |  |  |  | inactive |  |  | inactive | inactive | inactive | inactive | inactive | inactive |  | inactive |  |  | inactive |
| O=C(c1ccc(O)cc1)c1ccc(Cl)cc1 |  | inactive | inactive | inactive |  |  |  |  |  | inactive | 25.1 µM (active) | inactive | inactive | 64.7 µM (active) | inactive | inactive | inactive | 49.6 µM (active) |  |  |
| CC1=C(C=O)C(C)(C)CCC1 |  | inactive | inactive |  |  | inactive | inactive |  |  | inactive |  | inactive | inactive | inactive | inactive | inactive | inactive | inactive |  | inactive |
| COc1cc2c(cc1OC)-c1cc(=Nc3c(C)cc(C)cc3C)n(C)c(=O)n1CC2 |  | inactive | inactive | inactive | 13.3 µM (active) |  | inactive | 13.3 µM (active) | -48.8% [at 42.5 µM] | inactive |  | inactive | inactive | inactive | inactive | inactive | inactive |  | inactive | inactive |
| Cc1ccc(/C=N/n2c(-c3ccccc3)csc2=S)cc1 |  | inactive | inactive | inactive |  | inactive |  | inactive | 4.75% [at 42.5 µM] | inactive | inactive | inactive | inactive | inactive |  | inactive | inactive | 29.8 µM (active) | inactive | inactive |
| Cc1c(C(=O)NN2CCCCC2)nn(-c2ccc(Cl)cc2Cl)c1-c1ccc(Cl)cc1 |  | inactive | inactive | inactive |  | inactive | inactive |  |  | inactive |  | inactive | inactive | inactive | 21.3 µM (active) |  |  | inactive |  | 23.7 µM (active) |
| C[C@@H]1C[C@H]2[C@@H]3CCC4=CC(=O)C=C[C@]4(C)[C@@]3(F)[C@@H](O)C[C@]2(C)[C@H]1C(=O)CO |  | inactive | inactive | inactive |  | inactive | inactive |  |  | inactive | inactive | inactive | inactive | inactive |  | inactive |  | inactive |  | inactive |

Source: PubChem BioAssay (Tox21)
